Values without a mark were called inactive. For some of these results: Potency and affinity values are given separately. Active and inactive are the calls of the source. Unless noted, how the calls were made is not given here.

The nature of assay [1]: antimalarial activity against Dd2 strain (AID 2302;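 active means growth inhibition above 50% at the single 2 µM test dose, taken to imply half-maximal potency below 2 µM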;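 further: 0% = DMSO untreated growth and 100% = chloroquine plus artemisinin killed control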). The settings on record: P. falciparum Dd2 in RBCs, LDH growth readout, 72 h; at 2 µM; stronger effect = higher value.
Assay [2] in a line: HepG2 cytotoxicity, primary screen, cytotoxicity control for P. falciparum antimalarial project, cell-based, ATP luminescence (AID 2303;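 active means inhibition above 50%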;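 further: 0% = DMSO wells and 100% = digitonin-killed cells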). The note with it: HepG2 viability, 24-48 h, at 10 µM, stronger effect = higher value.
The target in assay [3] is L-lactate dehydrogenase (Plasmodium falciparum (isolate CDC / Honduras)) (UniProt Q27743). Kind of assay: PfLDH activity inhibition – cell lysate, 3D7 strain, counter-screen for P. falciparum growth inhibition project (AID 2304).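 Further: 0% = vehicle and 100% = reference inhibitor.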 The note with it: P. falciparum 3D7 crude extract, LDH APAD/NBT absorbance; at 2 µM; stronger effect = higher value. On the technique in general: A counterscreen serves to expose hits that act by an unwanted route or on another target.

The nature of assay [4]: inhibition of 3D7 malaria parasite growth – strain 3D7 (AID 2306).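 Further: 0% = DMSO wells and 100% = chloroquine plus artemisinin control wells.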 The settings on record: P. falciparum 3D7 erythrocytic growth, LDH absorbance, 72 h; at 2 µM; stronger effect = higher value.
In assay [5] the target is Calcium-dependent protein kinase 1 (Plasmodium falciparum (isolate 3D7)) (UniProt P62344). The experiment in a line: PfCDPK1 kinase inhibitors, biochemical, TCAMS library (AID 1159585; cut-off not given, nearly all actives have IC50 up to about 0.98 µM;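 further: inhibitors leave more ATP so luminescence rises with inhibition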). The note with it: recombinant PfCDPK1, Kinase-Glo ATP depletion luminescence.
Assay [6] has as its target Plasmodium falciparum protein kinase 6 (PK6, PF3D7_1337100) (UniProt Q8IDW1). The experiment in a line: PfPK6 kinase inhibitors, biochemical, TCAMS library (AID 1159586). The settings on record: recombinant PfPK6, Kinase-Glo ATP depletion luminescence. (Kinase-Glo reads ATP consumption through a luciferase reaction.)
Assay [7] concerns the target Protein kinase 7 (PK7), Plasmodium falciparum 3D7 (PF3D7_0213400) (UniProt Q7YTF7). Kind of assay: inhibition of Plasmodium PK7 catalytic activity – biochemical, TCAMS antimalarial set, Kinase-Glo luminescence (AID 1159587). The settings on record: recombinant PfPK7, Kinase-Glo ATP depletion luminescence.
The target of assay [8] is Calcium-dependent protein kinase 4 (Plasmodium falciparum (isolate 3D7)) (UniProt Q8IBS5). The experiment in a line: PfCDPK4 kinase inhibitors, biochemical, TCAMS library (AID 1159588; cut-off not given, nearly all actives have IC50 up to about 0.91 µM). The note with it: recombinant PfCDPK4, Kinase-Glo ATP depletion luminescence.
Calcium-dependent protein kinase 4 (Plasmodium falciparum (isolate 3D7)), sequence (Q8IBS5 whole entry, looked up): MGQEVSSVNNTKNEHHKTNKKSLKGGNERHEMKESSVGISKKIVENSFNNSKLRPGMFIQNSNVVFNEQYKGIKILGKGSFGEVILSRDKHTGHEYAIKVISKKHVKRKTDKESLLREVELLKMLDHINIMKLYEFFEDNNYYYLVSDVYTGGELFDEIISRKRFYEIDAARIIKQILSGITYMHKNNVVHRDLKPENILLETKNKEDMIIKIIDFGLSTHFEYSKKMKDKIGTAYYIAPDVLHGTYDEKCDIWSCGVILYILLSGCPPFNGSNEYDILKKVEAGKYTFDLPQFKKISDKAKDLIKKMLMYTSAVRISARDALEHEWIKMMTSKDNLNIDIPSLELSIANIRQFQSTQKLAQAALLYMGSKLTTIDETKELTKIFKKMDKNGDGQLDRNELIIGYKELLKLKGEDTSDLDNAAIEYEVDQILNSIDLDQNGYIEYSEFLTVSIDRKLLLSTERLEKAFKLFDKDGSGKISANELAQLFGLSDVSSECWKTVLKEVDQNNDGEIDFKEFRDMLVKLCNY

Calcium-dependent protein kinase 1 (Plasmodium falciparum (isolate 3D7)), sequence (P62344 whole entry, looked up): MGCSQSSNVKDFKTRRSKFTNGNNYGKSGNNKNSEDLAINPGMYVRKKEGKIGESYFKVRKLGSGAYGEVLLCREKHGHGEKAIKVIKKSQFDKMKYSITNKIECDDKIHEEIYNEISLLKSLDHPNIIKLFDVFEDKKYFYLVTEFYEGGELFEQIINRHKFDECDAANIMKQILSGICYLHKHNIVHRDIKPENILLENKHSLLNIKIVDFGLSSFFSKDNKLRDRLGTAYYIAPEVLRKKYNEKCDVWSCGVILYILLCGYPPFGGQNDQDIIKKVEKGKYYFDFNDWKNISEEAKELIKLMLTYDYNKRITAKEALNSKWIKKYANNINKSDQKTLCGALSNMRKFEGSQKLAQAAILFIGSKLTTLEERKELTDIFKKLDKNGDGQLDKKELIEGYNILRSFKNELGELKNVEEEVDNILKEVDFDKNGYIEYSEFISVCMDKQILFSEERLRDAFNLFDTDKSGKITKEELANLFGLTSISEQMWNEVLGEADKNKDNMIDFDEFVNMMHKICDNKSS
Protein kinase 7 (PK7), Plasmodium falciparum 3D7 (PF3D7_0213400), sequence (Q7YTF7 1-343): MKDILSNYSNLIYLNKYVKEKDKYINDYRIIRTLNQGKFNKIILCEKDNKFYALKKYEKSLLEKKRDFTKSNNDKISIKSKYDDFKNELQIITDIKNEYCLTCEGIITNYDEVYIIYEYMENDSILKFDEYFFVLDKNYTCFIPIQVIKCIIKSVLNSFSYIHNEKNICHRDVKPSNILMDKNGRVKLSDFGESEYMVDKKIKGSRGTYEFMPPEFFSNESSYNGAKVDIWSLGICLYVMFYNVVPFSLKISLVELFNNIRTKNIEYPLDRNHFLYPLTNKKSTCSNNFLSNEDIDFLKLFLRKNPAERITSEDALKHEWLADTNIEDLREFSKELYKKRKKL
Plasmodium falciparum protein kinase 6 (PK6, PF3D7_1337100), sequence (Q8IDW1 1-305): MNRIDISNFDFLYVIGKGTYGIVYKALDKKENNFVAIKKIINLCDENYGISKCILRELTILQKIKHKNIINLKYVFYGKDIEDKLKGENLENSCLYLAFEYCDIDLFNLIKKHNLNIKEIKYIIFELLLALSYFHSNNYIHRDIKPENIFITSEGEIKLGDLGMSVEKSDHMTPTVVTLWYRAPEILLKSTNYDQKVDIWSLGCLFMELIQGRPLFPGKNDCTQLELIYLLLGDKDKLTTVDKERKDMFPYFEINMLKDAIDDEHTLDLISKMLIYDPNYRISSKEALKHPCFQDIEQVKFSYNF
L-lactate dehydrogenase (Plasmodium falciparum (isolate CDC / Honduras)), sequence (Q27743 whole entry, looked up): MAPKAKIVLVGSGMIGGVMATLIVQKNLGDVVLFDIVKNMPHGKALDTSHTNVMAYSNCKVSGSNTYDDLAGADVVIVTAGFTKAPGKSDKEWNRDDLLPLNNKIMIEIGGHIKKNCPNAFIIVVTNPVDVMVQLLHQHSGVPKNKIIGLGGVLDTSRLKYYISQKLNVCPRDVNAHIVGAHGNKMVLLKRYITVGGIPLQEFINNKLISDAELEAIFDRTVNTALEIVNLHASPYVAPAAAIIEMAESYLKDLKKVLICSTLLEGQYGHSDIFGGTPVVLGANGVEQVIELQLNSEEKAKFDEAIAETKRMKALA

The inhibition is the drop in the measured response relative to a control, in per cent. With `N#Cc1ccc(Sc2nnc(-c3ccccc3Cl)n2CC2CCCCC2)cc1[N+](=O)[O-]`, the growth inhibition is 34% in assay [1] and 85% (active) in assay [4]. In addition, the inhibition in assay [2] was 30%; in assay [3], 1%. The outcome in assay [5], in assay [6], in assay [7] and in assay [8] was inactive.

For the compound `Cc1ccc2nc(Nc3ccc(Nc4nc5ccc(C)cc5[nH]4)c(C)c3)[nH]c2c1`, the growth inhibition was 94% (active) in assay [1] and 99% (active) in assay [4]. Besides, the values for the inhibition in assay [2] and in assay [3] were 12% and 6%, respectively. For the same compound, the result in assay [5], in assay [6], in assay [7] and in assay [8] was inactive.

Take `CC(C)(C)c1cc(C(=O)N2CCN(c3ncnc4ccsc34)CC2)n(Cc2ccccc2)n1`: the results for the growth inhibition in assay [1] and in assay [4] were 83% (active) and 95% (active), respectively. Further, the inhibition was 2% in assay [2] and -8% in assay [3]. For the same compound, the outcome in assay [5], in assay [6], in assay [7] and in assay [8] was inactive.

With `Cc1cc(N[C@@H](Cc2ccccc2)C(=O)Nc2ccccc2)nc(Nc2ccccc2)n1`, the growth inhibition in assay [1] was 69% (active); in assay [4], 101% (active). For the same compound, the inhibition was 8% in assay [2] and -1% in assay [3]. Besides, the outcome in assay [5], in assay [6], in assay [7] and in assay [8] was inactive.

Take `O=C(Nc1cc(F)cc(F)c1)NC1CCN(CCCCCNC(=O)[C@@H]2C[C@H]2c2ccc(Cl)c(Cl)c2)CC1`: the results for the growth inhibition in assay [1] and in assay [4] were 6% and 102% (active), respectively. In addition, the inhibition in assay [2] is 49%; in assay [3] it was 6%. Moreover, the outcome in assay [5], in assay [6], in assay [7] and in assay [8] was inactive.

Turning to `O=C(Nc1cccc(C(F)(F)F)c1)NC1CCN(c2ccnc3ccccc23)CC1`, the growth inhibition is 43% in assay [1] and 101% (active) in assay [4]. Also, the inhibition in assay [2] is 23%; in assay [3], -1%. For the same compound, the result in assay [5], in assay [6], in assay [7] and in assay [8] was inactive.

Turning to `Cc1[nH]n(-c2cccc(C(F)(F)F)c2)c(=O)c1-c1ccc(Cl)cc1`, the growth inhibition in assay [1] is 25%; in assay [4] it was 98% (active). In addition, the values for the inhibition in assay [2] and in assay [3] were 7% and -4%, respectively. Further, the outcome in assay [5], in assay [6], in assay [7] and in assay [8] was inactive.

On to `COc1ccc(Cn2c(Nc3cccc(C(F)(F)F)c3)nc3cc(C(=O)NCCCN(C)C)ccc32)cc1Cl`, for which the growth inhibition in assay [1] was 3%; in assay [4], 90% (active). Moreover, the results for the inhibition in assay [2] and in assay [3] were 15% and -7%, respectively. In addition, the outcome in assay [5], in assay [6], in assay [7] and in assay [8] was inactive.

As for `COc1nc2c(CCN3CC[C@H](NCc4cc(C#N)c5c(c4)CCO5)[C@H](O)C3)ccnc2cc1F`, the growth inhibition was 71% (active) in assay [1] and 99% (active) in assay [4]. Also, the inhibition is 31% in assay [2] and -9% in assay [3]. For the same compound, the outcome in assay [5], in assay [6], in assay [7] and in assay [8] was inactive.

For `CC(=O)Nc1ccc(C(=O)Nc2ccc(-c3cccc(-c4nc5ccccc5[nH]4)c3)cc2)cn1`, the growth inhibition in assay [1] is 84% (active); in assay [4], 99% (active). Moreover, the inhibition in assay [2] is 34%; in assay [3] it was 2%. For the same compound, the result in assay [5], in assay [6], in assay [7] and in assay [8] was inactive.

`CN(C)Cc1cccc(-c2ccc(NC(=O)c3ccc4c(=O)n(C5CCCCC5)cnc4c3)cc2)c1`: the growth inhibition is 53% (active) in assay [1] and 96% (active) in assay [4]. The inhibition in assay [2] is 92% (active); in assay [3], -3%. The outcome in assay [5], in assay [6], in assay [7] and in assay [8] was inactive.

As for `CCOc1ccc(-c2nc(NC(=O)COc3ccc(OC)cc3)sc2C)cc1`, the growth inhibition in assay [1] is 87% (active); in assay [4] it was 99% (active). Moreover, the results for the inhibition in assay [2] and in assay [3] were 0% and -9%, respectively. The outcome in assay [5], in assay [6], in assay [7] and in assay [8] was inactive.

`Cc1[nH]cc(Br)c(=O)c1-c1ccc(Oc2ccccc2)cc1`: the growth inhibition was 96% (active) in assay [1] and 97% (active) in assay [4]. The inhibition is -5% in assay [2] and -6% in assay [3]. For the same compound, the outcome in assay [5], in assay [6], in assay [7] and in assay [8] was inactive.

Regarding `CCOC(=O)NC1=NC(C)(C)N(OCc2ccc(Cl)c(Cl)c2)C(N)=N1`, the growth inhibition is 90% (active) in assay [1] and 96% (active) in assay [4]. The inhibition is 66% (active) in assay [2] and -5% in assay [3]. Also, the outcome in assay [5], in assay [6], in assay [7] and in assay [8] was inactive.

As for `CCn1c(Sc2ccc(C#N)c([N+](=O)[O-])c2)nnc1-c1cccc(Cl)c1`, the growth inhibition in assay [1] was 88% (active); in assay [4] it was 95% (active). In addition, the inhibition is -5% in assay [2] and -2% in assay [3]. In addition, the outcome in assay [5], in assay [6], in assay [7] and in assay [8] was inactive.

For the compound `Cc1c(CNCCCNc2nc3ccccc3[nH]2)sc(C(F)F)c1Br`, the growth inhibition in assay [1] is 5%; in assay [4], 102% (active). Besides, the inhibition in assay [2] was 9%; in assay [3] it was 2%. For the same compound, the outcome in assay [5], in assay [6], in assay [7] and in assay [8] was inactive.

Consider `CNCCCNCc1ccc(-c2ccc(F)c(Cl)c2)o1`, for which the growth inhibition is 12% in assay [1] and 100% (active) in assay [4]. The inhibition is 22% in assay [2] and 0% in assay [3]. Also, the result in assay [5], in assay [6], in assay [7] and in assay [8] was inactive.

In the case of `CCOC(=O)c1c(C)noc1Nc1cccc(C)c1C`, the growth inhibition in assay [1] is -2%; in assay [4] it was 98% (active). The inhibition in assay [2] was 8%; in assay [3], 2%. Moreover, the outcome in assay [5], in assay [6], in assay [7] and in assay [8] was inactive.

With `O=[N+]([O-])c1ccccc1C=NNc1ccnc2ccc(C(F)(F)F)cc12`, the values for the growth inhibition in assay [1] and in assay [4] were 36% and 100% (active), respectively. Moreover, the inhibition in assay [2] is 6%; in assay [3], -3%. Besides, the result in assay [5], in assay [6], in assay [7] and in assay [8] was inactive.

With `Cc1cccc2[nH]c(-c3ccc(-c4ccc(NC(=O)Nc5cccc(C#N)c5)cc4)cc3)nc12`, the growth inhibition in assay [1] is 100% (active); in assay [4], 101% (active). Also, the inhibition in assay [2] was 28%; in assay [3], 6%. Further, the outcome in assay [5], in assay [6], in assay [7] and in assay [8] was inactive.
